Usually AC50 stands for the concentration giving half of the maximal activity seen.

The source made the active and inactive calls. Rule for the calls: active = hit-call score of the fitted dose curve at least 0.9, where 1 is the maximum; inactive = score below 0.9.

A short description of experiment [1]: APR_HepG2_CellLoss_72hr: Apredica 72-hour HepG2 Assay for Cell Loss (AID 2282915). The settings on record: high-content imaging. The essentials: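 HepG2 cells exposed 72 h to compound at 0.39–200 uM (10 concentrations, duplicate) in 0.5% DMSO. Fixed with 3.7% formaldehyde and Hoechst 33342-stained. Imaged at 20x; nuclear count gives cell number, fitted bidirectionally versus DMSO.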

Experiment [2] is described as follows: APR_HepG2_P-H2AX_72hr: Apredica 72-hour HepG2 Assay for H2AX Phosphorylation (AID 2282916).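 Note: phospho-histone H2A.x immunostain intensity per cell marking DNA damage.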 The settings on record: imaging, actives raise or lower the signal. In a few lines:
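Phospho-H2A.x imaging endpoint in HepG2 after 72 hr compound exposure (0.39–200 uM, duplicate wells). Activity derived by bidirectional curve fitting with DMSO as baseline.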

Experiment [3] is described as follows: APR_HepG2_MitoMembPot_72hr: Apredica 72-hour HepG2 Assay for Mitochondrial Membrane Potential (AID 2282917). As to conditions: imaging, actives raise or lower the signal. The essentials: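 HepG2 cells dosed 72 hr with compound at 0.39–200 uM in duplicate, 0.5% v/v DMSO final. Mitochondria stained with 250 nM MitoTracker Red CMXRos for 30 min before formaldehyde fixation, imaged by high-content fluorescence; bidirectional fit versus DMSO.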

Experiment [4] is described as follows: APR_HepG2_MitoticArrest_72hr: Apredica 72-hour HepG2 Assay for Mitotic Arrest (AID 2282918). As to conditions: high-content imaging, actives raise or lower the signal. In a few lines:
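HepG2 cells treated 72 h at 0.39–200 uM, 0.5% DMSO final; formaldehyde-fixed, stained with Hoechst 33342 and phospho-histone H3 antibody, imaged by high-content fluorescence; bidirectional fit versus DMSO.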

The nature of experiment [5]: APR_HepG2_MicrotubuleCSK_72hr: Apredica 72-hour HepG2 Assay for Microtubule CSK Stabilty (AID 2282919). The settings on record: HepG2 microtubule cytoskeleton, high-content imaging, actives raise or lower the signal. The essentials:
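HepG2, 72 hr cmpd exposure, 0.39–200 uM (10 pts, duplicate), 0.5% DMSO. 3.7% formaldehyde fix, 0.5% Triton perm, anti-alpha-tubulin/Cy5 plus Hoechst. HCS fluorescence intensity; bidirectional fit vs DMSO baseline; taxol as positive control.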

Experiment [6] can be described thus: APR_HepG2_P-H2AX_24hr: Apredica 24-hour HepG2 Assay for H2AX Phosphorylation (AID 2282920). As to conditions: high-content imaging, actives raise or lower the signal. In a few lines: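 HepG2 cells dosed 24 h at 0.39–200 uM (10 points, duplicate, 0.5% DMSO final). Formaldehyde-fixed and permeabilized, then immunostained for phospho-H2A.x with Hoechst. Fluorescence quantified by high-content imaging, fitted bidirectionally versus DMSO.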

The nature of experiment [7]: APR_HepG2_StressKinase_72hr: Apredica 72-hour HepG2 Assay for Stress Kinase (AID 2282921). The settings on record: HepG2 stress kinase (phospho-c-Jun) imaging, actives raise or lower the signal. In a few lines:
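Stress kinase signal reflects nuclear phospho-c-Jun staining in fixed, permeabilized cells exposed 72 h to compound at 0.39–200 uM; DMSO-normalized, fitted for increases or decreases.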

The nature of experiment [8]: APR_HepG2_StressKinase_24hr: Apredica 24-hour HepG2 Assay for Stress Kinase (AID 2282922). The settings on record: HepG2 stress kinase (phospho-c-Jun) imaging, actives raise or lower the signal. In a few lines: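 Read-out: phospho-c-Jun immunofluorescence (Cy3 secondary) quantified by high-content imaging at 20x, nuclei defined by Hoechst 33342. Human HepG2 liver cells dosed 24 hr, 0.39–200 uM, DMSO 0.5% v/v; gain or loss of signal fitted relative to DMSO.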

Experiment [9] in a line: APR_HepG2_p53Act_72hr: Apredica 72-hour HepG2 Assay for p53 Activation (AID 2282923).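 Note: average cellular p53 protein immunofluorescence intensity in HepG2 cells.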 As to conditions: high-content imaging, actives raise or lower the signal. The essentials:
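Fixed-cell p53 staining (sheep primary, Cy5 secondary) measured by fluorescence imaging following 72 hr treatment at 0.39–200 uM in 0.5% DMSO; DMSO served as negative control and baseline.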

As to `CC(=O)OCCOCCOCCOC(C)=O`, the molecule was called inactive in experiment [1], in experiment [2], in experiment [3], in experiment [4], in [5] and in experiment [6]. Moreover, the molecule was called inactive in experiment [7], in [8] and in experiment [9].
Take `NC(=O)Cn1c(=O)cc(CCN2CCN(c3nccc4sccc34)CC2)c2ccc(F)cc21`: the AC50 was 82 µM (active) in [1], 101 µM (active) in [2], 98.9 µM (active) in experiment [4] and 101 µM (active) in experiment [9]. For the same molecule, the call in experiment [3], in experiment [5], in experiment [6], in experiment [7] and in [8] was inactive.
Turning to `Cc1ccc(N(C)C)cc1`, the outcome in [1], in experiment [2], in experiment [3], in experiment [4], in experiment [5] and in experiment [6] was inactive. The call in experiment [7], in [8] and in experiment [9] was inactive.
Regarding `Nc1ccc2c(c1)C(=O)c1ccccc1C2=O`, the AC50 in experiment [1] is 11.5 µM (active); in experiment [2], 16.2 µM (active); in experiment [4], 10.2 µM (active); in [6], 21.2 µM (active); in experiment [9], 19.3 µM (active). Besides, the molecule was called inactive in experiment [3], in experiment [5], in [7] and in experiment [8].
Take `COCCOC[C@H](CC1(C(=O)NC2CCC(C(=O)O)CC2)CCCC1)C(=O)Oc1ccc2c(c1)CCC2` (stereo partly specified): the molecule was classed as inactive in experiment [1], in experiment [2], in experiment [3], in experiment [4], in experiment [5] and in [6]. The molecule was called inactive in experiment [7], in experiment [8] and in [9].
Regarding `Cc1nc(C)nc(N2C[C@@H](C)N(c3ccnc([C@@H](C)O)n3)[C@@H](C)C2)n1`, the molecule was called inactive in [1], in experiment [2], in experiment [3], in [4], in [5] and in experiment [6]. Besides, the result in experiment [7], in [8] and in [9] was inactive.
Take `COC(=O)c1ccc(O)cc1`: the molecule was classed as inactive in [1], in [2], in [3], in experiment [4], in experiment [5] and in [6]. For the same molecule, the outcome in experiment [7], in experiment [8] and in [9] was inactive.
Regarding `Nc1nc(N)c2nc(CNc3ccc(C(=O)N[C@@H](CCC(=O)O)C(=O)O)cc3)cnc2n1`, the result in [1], in experiment [2], in experiment [3], in [4], in experiment [5] and in experiment [6] was inactive. Moreover, the outcome in experiment [7], in experiment [8] and in experiment [9] was inactive.
As for `CC1(C)CC(N=C=O)CC(C)(CN=C=O)C1` (stereo unspecified), the molecule was classed as inactive in experiment [1], in [3], in experiment [5], in experiment [7], in [8] and in experiment [9]. In addition, the values for the half-maximal activity concentration (AC50) in [2], in experiment [4] and in experiment [6] were 101 µM (active), 93.1 µM (active) and 101 µM (active), respectively.
In the case of `COc1ccc2c(c1)c(CC(=O)O)c(C)n2C(=O)c1ccc(Cl)cc1`, the call in [1], in [2], in experiment [3], in [4], in experiment [5] and in experiment [6] was inactive. Besides, the outcome in experiment [7], in experiment [8] and in experiment [9] was inactive.
With `CNC(=O)[C@H]1O[C@@H](n2cnc3c(NCc4cc(Cl)ccc4OCc4cc(C)no4)ncnc32)[C@H](O)[C@@H]1N`, the molecule was classed as inactive in experiment [1], in experiment [2], in [3], in experiment [4], in experiment [5] and in [6]. For the same molecule, the molecule was classed as inactive in [7], in experiment [8] and in experiment [9].
Take `O=C(OCCCCCOC(=O)c1ccccc1)c1ccccc1`: the AC50 in experiment [1] is 100 µM (active). The call in experiment [2], in experiment [3], in [4], in experiment [5], in experiment [6] and in [7] was inactive. In addition, the result in experiment [8] and in [9] was inactive.
Take `CCCCCCC(=O)OCC`: the outcome in experiment [1], in experiment [2], in experiment [3], in experiment [4], in [5] and in experiment [6] was inactive. The outcome in experiment [7], in [8] and in experiment [9] was inactive.
Take `CCOC(=O)CCC(=O)OCC`: the molecule was classed as inactive in experiment [1], in experiment [2], in experiment [3], in experiment [4], in [5] and in experiment [6]. Besides, the call in [7], in [8] and in experiment [9] was inactive.
Consider `O=C(O)CCCCC(=O)O`, for which the molecule was called inactive in experiment [1], in experiment [2], in [3], in experiment [4], in [5] and in experiment [6]. For the same molecule, the molecule was called inactive in experiment [7], in experiment [8] and in [9].
Consider `C[C@]12C=CC(=O)C=C1CC[C@@H]1[C@@H]2C(=O)C[C@@]2(C)[C@H]1CC[C@]2(O)C(=O)CO`, for which the call in experiment [1], in experiment [2], in experiment [3], in [4], in experiment [5] and in experiment [6] was inactive. The result in [7], in [8] and in [9] was inactive.
For `COc1ccc(S(=O)(=O)N2C(=O)[C@@](c3ccccc3OC)(N3C[C@H](O)C[C@H]3C(=O)N(C)C)c3cc(Cl)ccc32)c(OC)c1`, the AC50 is 61 µM (active) in experiment [1]; 106 µM (active) in [2]; 40.7 µM (active) in [4]; 68.2 µM (active) in experiment [6]; 100 µM (active) in experiment [7]; 100 µM (active) in experiment [9]. Further, the molecule was called inactive in experiment [3], in experiment [5] and in experiment [8].
Turning to `CCOC(=O)C(C)(C)Oc1ccc(Cl)cc1`, the molecule was classed as inactive in experiment [1], in [2], in [3], in experiment [4], in experiment [5] and in experiment [6]. The molecule was classed as inactive in experiment [7], in experiment [8] and in [9].
For `Cc1c(C(=O)O)c(O)cc2c1C(=O)c1c(O)c([C@@H]3O[C@H](CO)[C@@H](O)[C@H](O)[C@H]3O)c(O)c(O)c1C2=O`, the call in experiment [1], in [2], in experiment [4], in [5], in experiment [6] and in experiment [7] was inactive. Moreover, the molecule was classed as inactive in experiment [8] and in [9]. In addition, the AC50 in experiment [3] is 40.9 µM (active).
Turning to `NS(=O)(=O)c1cc2c(cc1Cl)NCNS2(=O)=O`, the molecule was classed as inactive in [1], in [2], in experiment [3], in [4], in [5] and in experiment [6]. Also, the molecule was classed as inactive in experiment [7], in experiment [8] and in [9].
Consider `Cc1ccccc1Cl`, for which the molecule was classed as inactive in experiment [1], in experiment [2], in experiment [3], in experiment [4], in experiment [5] and in experiment [6]. In addition, the outcome in experiment [7], in [8] and in experiment [9] was inactive.
With `O=c1c(O)c(-c2ccc(O)c(O)c2)oc2cc(O)cc(O)c12`, the results for the AC50 in experiment [1], in experiment [2] and in experiment [6] were 22.6 µM (active), 68.1 µM (active) and 48.6 µM (active), respectively. Moreover, the molecule was classed as inactive in experiment [3], in experiment [4], in [5], in [7], in experiment [8] and in [9].
Regarding `COc1cc(-c2nc(NC(=O)c3cc4cc(C)cc(C)c4n3CC(=O)O)sc2CCC2CCCCC2)c(OC)cc1Cl`, the concentration at half-maximal activity (AC50) in experiment [1] was 26.4 µM (active); in [4], 41.1 µM (active); in [5], 25.2 µM (active); in experiment [6] it was 38.9 µM (active); in [8], 48.8 µM (active). The outcome in experiment [2], in [3], in experiment [7] and in experiment [9] was inactive.
Take `C[Si]1(C)O[Si](C)(C)O[Si](C)(C)O[Si](C)(C)O1`: the call in experiment [1], in experiment [2], in [3], in experiment [4], in experiment [5] and in experiment [6] was inactive. In addition, the molecule was classed as inactive in [7], in experiment [8] and in [9].

The values above are taken from PubChem BioAssay (EPA / NIEHS).
